Test results: PubChem BioAssay (EPA / NIEHS)
The source made the active and inactive calls. The calls were made as follows: active = hit-call score of the fitted dose curve at least 0.9, where 1 is the maximum; inactive = score below 0.9.

Assay: APR_HepG2_P-H2AX_72hr: Apredica 72-hour HepG2 Assay for H2AX Phosphorylation (AID 2282916)
Conditions: imaging, actives raise or lower the signal
Protocol: APR_HepG2_72hr is a cell-based, multiplexed-readout assay that uses HepG2, a human liver cell line, with measurements taken at 72 hours after chemical dosing in a 384-well plate.APR_HepG2_P-H2AX_72hr is one of 10 assay component(s) measured or calculated from the APR_HepG2_72hr assay. It is designed to make measurements of dna content, a form of viability reporter, as detected with fluorescence intensity signals by HCS Fluorescent Imaging technology.Data from the assay component APR_HepG2_P-H2AX_72hr was analyzed into 1 assay endpoint. This assay endpoint, APR_HepG2_P-H2AX_72hr, was analyzed with bidirectional fitting relative to DMSO as the negative control and baseline of activity. Using a type of viability reporter, measures of protein for gain or loss-of-signal activity can be used to understand the signaling at the pathway-level as they relate to the gene . Furthermore, this assay endpoint can be referred to as a primary readout, because this assay has produced multiple assay endpoints where this one serves a signaling function. To generalize the intended target to other relatable targets, this assay endpoint is annotated to the dna binding intended target family, where the subfamily is cellular response to DNA damage stimulus.
Cells were treated with dimethyl sulfoxide (DMSO) as a solvent control at a final concentration of 0.5% v/v or with compounds in DMSO with a resulting final DMSO concentration of 0.5% v/v. Compound treatment was done at concentrations of 0.39, 0.78, 1.56, 3.12, 6.24, 12.5, 25, 50, 100, and 200 uM in duplicate on each plate. Cells were treated with compounds for 1, 24, or 72 hr. Carbonyl […] m-chloro-phenylhydrazone (CCCP) and taxol were used as positive controls for mitochondrial function and cytoskeletal stability, respectively; DMSO served as the negative control for this experiment. Cells were fixed by the direct addition of 50 uL formaldehyde in Hank's Balanced Salt Solution (HBSS) to a final concentration of 3.7%. After incubation in the fixation medium for 30 min at room temperature (293-298 K), cells were rinsed twice with HBSS and treated with cell permeabilization buffer (16 uL of 0.5% Triton X-100) for 10 min at room temperature (293-298 K) before labeling. For mitochondrial membrane potential and mitochondrial measurements, pre-fixed cells were incubated with 50 uL of MitoTracker Red CMXRos (Invitrogen) at a concentration of 250 nM for 30 min before fixation. In the remaining cases, post-fixed cells were labeled by incubation with a multiplexed mixture of primary antibodies in HBSS for 60 min at room temperature (293-298 K) to detect immunoreactivity of c-Jun (1:500), phospho-histone H3 (1:100), phospho-histone H2A.x (1:200), p53 (1:400), alpha-tubulin (1:200) and Hoechst 33342 (2 ug/mL). Cells were labeled for multiplexed imaging on two separate plates: a) Hoechst 33342, MitoTracker Red, phospho-histone H3, and alpha-tubulin, and b) Hoechst 33342, phospho-histone H2A.x, and c-Jun. A final rinse with HBSS (50 uL) was performed before analysis. The primary and secondary antibodies for the proteins were phospho-histone H3 (rabbit anti-phospho-histone H3 and FITC-donkey anti-rabbit IgG), phospho-histone H2A.x (mouse anti-phospho-histone H2A.x and FITC-donkey anti-mouse IgG), c-Jun (rabbit anti-phospho-c-Jun and Cy3-donkey anti-rabbit IgG), p53 (sheep anti-p53 and Cy5-donkey anti-sheep IgG), alpha-tubulin (mouse anti-alpha-tubulin and Cy5-donkey anti-mouse IgG). These antibodies are available as the CellCiphr HepG2 assay kit (Millipore).Digital images of each well were captured using a Cellomics ArrayScan VTI (Thermo Scientific Cellomics) (0.8 NA objective, 0.63x optical coupler, and XF-93 filter set) at 20x magnification. The images were acquired using the autofocus feature of the ArrayScan instrument, which entails the following steps. First, the camera focuses on channel 1 (Hoechst 33342), where nuclei are identified. Second, a Z offset of 1 um is used for capturing mitochondria (MitoTracker Red). […]

| Compound | AC50 | outcome |
| --- | --- | --- |
| CCN(CC)CCOc1ccc(C(=C(Cl)c2ccccc2)c2ccccc2)cc1 | 5.35 µM (active) |  |
| O=C(O)c1cccnc1 |  | inactive |
| C=CCCCCCCCCCCCC | 98.6 µM (active) |  |
| CC(C)(C)c1ccccc1 |  | inactive |
| CCCC(=O)O |  | inactive |
| Cc1cc(SC2=C(O)C[C@@](CCc3ccc(N)cc3)(C(C)C)OC2=O)c(C(C)(C)C)cc1CO |  | inactive |
| CN(C)C(=O)NC1(c2ccccc2)CCN(CC[C@@]2(c3ccc(F)c(F)c3)CN(C(=O)c3ccccc3)CCO2)CC1 | 91.8 µM (active) |  |
| Cn1cnc2c1c(=O)[nH]c(=O)n2C |  | inactive |
| Nc1nc(=S)c2[nH]cnc2[nH]1 | 30.5 µM (active) |  |
| CC(C)(O)c1ccc(CNC(=O)c2cccnc2Oc2ccc(F)cc2)cc1 |  | inactive |
| CCCCOC(=O)CCCCC(=O)OCCCC |  | inactive |
| Cc1c(C)c2c(c(C)c1O)CCC(C)(COc1ccc(CC3SC(=O)NC3=O)cc1)O2 (stereo not given) | 89.5 µM (active) |  |
| OCC(CO)n1cnc(-c2ccc(F)cc2)c1-c1ccnc(Oc2ccccc2)n1 |  | inactive |
| CCCC[C@H]1CN(CC2CCOCC2)C(=O)OC12CCN(C1(C)CCN(C(=O)c3c(C)ncnc3C)CC1)CC2 |  | inactive |
| CN(C)CCCN1c2ccccc2Sc2ccc(Cl)cc21 | 81.2 µM (active) |  |
| O=C(O)CC(O)(CC(=O)O)C(=O)O |  | inactive |
| CS(=O)(=O)c1ccc([C@@H](C[C@H]2CCC(=O)C2)C(=O)Nc2cnccn2)cc1Cl |  | inactive |
| CCc1nc(N)nc(N)c1-c1ccc(Cl)cc1 | 67.6 µM (active) |  |
| O=C(O)CN(CC(=O)O)CC(=O)O |  | inactive |
| CCCCC(CC)COP(=O)(OCC(CC)CCCC)OCC(CC)CCCC (stereo not given) | 46.1 µM (active) |  |

| Compound | AC50 | outcome |
| --- | --- | --- |
| S=c1[nH]c2ccccc2s1 |  | inactive |
| CC(C)c1cccc(C(C)C)c1NC(=O)NS(=O)(=O)c1cc(C(C)(C)O)co1 |  | inactive |
| C=CCc1ccc(OC)c(OC)c1 |  | inactive |
| c1ccc2occc2c1 |  | inactive |
| O=C(NS(=O)(=O)/C=C/c1cccs1)c1ccc(F)cc1Br |  | inactive |
| N[C@@H](Cc1c[nH]c2ccccc12)C(=O)O |  | inactive |
| OCC(O)CO |  | inactive |
| COC(=O)CCCC(=O)OC |  | inactive |
| CSc1ccc(Oc2ccc(S(N)(=O)=O)cc2CN(C)C)cc1C |  | inactive |
| COC(=O)CCC(=O)OC |  | inactive |
| O=C(O)c1[nH]n(-c2ccc(S(=O)(=O)O)cc2)c(=O)c1N=Nc1ccc(S(=O)(=O)O)cc1 |  | inactive |
| CC(N)=O |  | inactive |
| NC1CCCCC1 |  | inactive |
| CCCCCCCCCCCCCCCCO |  | inactive |
| CC(=O)S[C@H](C(=O)N[C@H]1Cc2ccccc2[C@H]2CCC[C@@H](C(=O)O)N2C1=O)C(C)C |  | inactive |
| CN(C)CCCN(C)CCCN(C)C |  | inactive |
| COc1ccc(OC(F)(F)F)cc1CN[C@H]1CCCN[C@H]1c1ccccc1 | 28.3 µM (active) |  |
| O=C1c2c(O)cccc2Cc2cccc(O)c21 |  | inactive |
| NC(=Nc1ccccc1)Nc1ccccc1 | 22.4 µM (active) |  |
| CCC(C)N(C)C(=O)c1cc2ccccc2c(-c2ccccc2Cl)n1 (stereo not given) |  | inactive |
